Bioassay records as filed in PubChem BioAssay.
ATXN viability: cell viability loss in ATXN counter-screen; S2 cells (HEK-293 line with an ATXN2-luciferase reporter) viability, CellTiter-Fluor protease fluorescence, 24 h; Potency, µM (series often up to 56.7 µM), most hits filed as cytotoxic; actives 0.49% (n = 400,000); AID 651635; also: nearly all actives have a fitted effect of over 40% in size
ATXN2 expr inh: reduces ATXN2 reporter expression in HEK-293 cells; HEK-293 ATXN2-luciferase reporter, luminescence, 24 h; Potency, µM (doses to about 57 µM), hits mostly inhibitors; actives 0.72% (n = 360,000); AID 1745845; also: nearly all actives have a fitted effect of over 55% in size
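qHTS (up to 57 uM final) was run with 24 h compound exposure of reporter cells at 37 °C. Each well was multiplexed: SteadyGlo luminescence measured ATXN2-luciferase expression after a fluorogenic Gly-Phe-AFC viability readout (25 uM final).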
HT1080 IDH1KD tx: toxicity to HT-1080 IDH1 knockdown cells (counter line); HT-1080 IDH1 knockdown viability, ATP luminescence, 48 h; Potency, µM (titrated, usually from 46.1 µM), usual class: cytotoxic; actives 2% (n = 360,000); AID 686971
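Luminescent ATP read-out (CellTiter-Glo, 10 min at room temperature) after 48 h compound exposure at 37 °C gave viability of IDH1-knockdown HT-1080 cells. Activity was normalised to DMSO and cell-free wells, then fitted as concentration-response curves.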
KB-3-1 tox: KB-3-1 parental cell cytotoxicity | Potency, µM (doses to about 46.1 µM), hits mostly cytotoxic | KB-3-1 viability, CellTiter-Glo ATP luminescence, 72 h | actives 1.4% (n = 400,000) | AID 1347075; also: nearly all actives have a fitted effect of over 60% in size
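KB-3-1 cells, DMEM (no phenol red) + 10% FBS; compound by pin transfer, 72 h, 37 °C. Readout: CellTiter-Glo luminescence after 10 min. Data normalized, curve-fitted.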
KB-V1 MDR tox: kills drug-selected multidrug resistant KB-V1 cells; AID 1347076; KB-V1 MDR cells viability, CellTiter-Glo, 72 h; actives 3.4% (n = 400,000); Potency, µM (top dose mostly 46.1 µM), actives largely listed as cytotoxic; also: nearly all actives have a fitted effect of over 60% in size
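qHTS viability screen in drug-selected KB-V1 MDR cells: 72 h compound treatment at 37 degrees C, ATP luminescence end point.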
HT1080NT lethal: kills 2HG-producing HT-1080-NT fibrosarcoma cells; AID 686970; Potency, µM (doses to about 46.1 µM), hits mostly cytotoxic; actives 1.6% (n = 360,000); HT-1080-NT fibrosarcoma viability, CellTiter-Glo ATP luminescence, 48 h;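 also: NT is the 2HG producing partner of a matched IDH1 knockdown line; nearly all actives have a fitted effect of over 55% in size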
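HT-1080-NT; 750 cells/well; 5% FBS RPMI; 48 h compound, 37 degrees C; CellTiter-Glo luminescence; curve fitting and curve-class assignment.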
Numbers stand for hits; [ ] = remark or other dose. Hits are enriched below; roughly 6.2% of the tested compounds scored in any of these assays. Calls follow the shape of the dose curve; as a rule, active = well fitted curve in the direction sought with a large enough effect; inconclusive = small, poorly fitted or top-dose-only effect, or another doubt; inactive = no such curve, though single readings can be large; an effect the other way counts as inactive or inconclusive.

Screening COc1ccc(OC)c(C2=NOC(C(=O)NCc3ccco3)C2)c1 (centres undefined) returned ATXN viability inactive, ATXN2 expr inh inactive, HT1080 IDH1KD tx inconclusive, KB-3-1 tox inconclusive, KB-V1 MDR tox 16µM and HT1080NT lethal inactive.
For O=C(c1cccs1)N1CCN(CCCc2ccccc2)CC1 the results were ATXN viability inactive, ATXN2 expr inh inactive, HT1080 IDH1KD tx inactive, KB-3-1 tox inactive, KB-V1 MDR tox 12µM and HT1080NT lethal inactive.
Screening COc1ccc(OCC(=O)NCc2ccc3c(c2)CCN3C(=O)c2ccc(F)cc2)cc1 returned KB-3-1 tox inactive and KB-V1 MDR tox inactive.
Screening COc1ccc(/C=C2\SC(=S)N(CCC(=O)N3CCOCC3)C2=O)cc1 returned ATXN viability 0.2µM, ATXN2 expr inh inactive, HT1080 IDH1KD tx inactive, KB-3-1 tox inactive, KB-V1 MDR tox inactive and HT1080NT lethal inactive.
`CC(C)C1C(=O)N(Cc2cn(CCC3OCCCO3)nn2)CCS(=O)(=O)N1Cc1ccc(-c2ccncc2)cc1` (centres undefined) gave ATXN viability inconclusive, ATXN2 expr inh inactive, HT1080 IDH1KD tx inactive, KB-3-1 tox 16µM, KB-V1 MDR tox inactive and HT1080NT lethal inactive.
`CSc1nnc(CNC(=O)/C=C/c2ccccc2Cl)n1-c1ccc(F)cc1` gave ATXN viability inactive.
`Cc1ccc([N+](=O)[O-])cc1S(=O)(=O)Nc1ccc(C(=O)NCc2ccccn2)cc1` gave ATXN viability inactive, ATXN2 expr inh inactive, HT1080 IDH1KD tx inactive, KB-3-1 tox inactive, KB-V1 MDR tox inactive and HT1080NT lethal inactive.
Screening COc1ccc(CCNC(=O)Cc2ccc(OCc3ccccc3)c(OC)c2[N+](=O)[O-])cc1OCc1ccccc1 returned ATXN viability inactive, ATXN2 expr inh inactive, HT1080 IDH1KD tx inactive, KB-3-1 tox inconclusive, KB-V1 MDR tox 2.59µM and HT1080NT lethal inactive.
Screening CC1CN(c2nn3c(=O)c4ccccc4nc3c3ccccc23)CC(C)O1 (centres undefined) returned ATXN viability inactive, ATXN2 expr inh inactive, HT1080 IDH1KD tx inactive, KB-3-1 tox inconclusive, KB-V1 MDR tox 21µM and HT1080NT lethal inactive.
Cc1ccc(-c2ccccc2NC(=O)CS(=O)CC(=O)Nc2ccc(C)c(Cl)c2)o1 (centres undefined) was read as ATXN viability inactive, ATXN2 expr inh inconclusive, HT1080 IDH1KD tx 23µM, KB-3-1 tox inactive, KB-V1 MDR tox inactive and HT1080NT lethal inactive.
CCOc1cc(/C=C\[N+](=O)[O-])ccc1OCC(=O)N1CCOCC1 was read as ATXN viability inconclusive, ATXN2 expr inh inconclusive, HT1080 IDH1KD tx 18.4µM, KB-3-1 tox inactive, KB-V1 MDR tox inconclusive and HT1080NT lethal inconclusive.
`CC(=O)c1ccccc1-c1ccc2c(c1)CC(CNC(=O)Cc1c[nH]c3ccccc13)O2` (centres undefined) gave ATXN viability inactive.
For CCCCn1nnnc1C1(C)CCC(=O)N1CCCn1ccnc1 (centres undefined) the results were ATXN viability inconclusive, ATXN2 expr inh inactive, HT1080 IDH1KD tx inconclusive, KB-3-1 tox 13µM, KB-V1 MDR tox inactive and HT1080NT lethal inconclusive.
Screening C=CCC1(CC=C)CCCN1C(=O)c1cc(COc2ccc(C)nc2)on1 returned ATXN viability inconclusive, HT1080 IDH1KD tx 2.9µM, KB-3-1 tox inconclusive, KB-V1 MDR tox inactive and HT1080NT lethal 21µM.
For O=C(NCc1ccccc1)C(c1cccs1)N(C(=O)c1csnn1)C1CC1 (centres undefined) the results were ATXN viability inactive, ATXN2 expr inh inactive, HT1080 IDH1KD tx inactive, KB-3-1 tox inactive, KB-V1 MDR tox 18µM and HT1080NT lethal inactive.
CCOc1ccc(Br)cc1C1C(C(=O)OC)=C(N)Oc2cc(N(C)C)ccc21 (centres undefined) was read as ATXN viability inactive, ATXN2 expr inh inactive, HT1080 IDH1KD tx 14.6µM, KB-3-1 tox inconclusive, KB-V1 MDR tox 23.1µM and HT1080NT lethal 11.6µM.
COc1ccccc1NC(=O)C1=C(C)Nc2nc(CCCO)nn2C1c1cccc(O)c1 (centres undefined) was read as ATXN viability inactive, ATXN2 expr inh inactive, KB-3-1 tox inactive and KB-V1 MDR tox inconclusive.
Cc1nc2ccccc2c2nc3ccccc3n12 was read as ATXN viability inactive, ATXN2 expr inh inactive, HT1080 IDH1KD tx inactive, KB-3-1 tox inactive, KB-V1 MDR tox inactive and HT1080NT lethal inconclusive.
`Cc1ccc(CNC(=O)CSc2ncc3c(n2)-c2cc(Cl)ccc2N(C)S3(=O)=O)cc1` gave ATXN viability inactive, ATXN2 expr inh inactive, KB-3-1 tox inactive and KB-V1 MDR tox inactive.
`CCOC(=O)N1CCN(C(=O)CCc2ccc(S(=O)(=O)NCCc3ccccc3)cc2)CC1` gave ATXN viability inactive, ATXN2 expr inh inactive, HT1080 IDH1KD tx inactive, KB-3-1 tox inactive, KB-V1 MDR tox 16.4µM and HT1080NT lethal inactive.
Cc1cnc(C=NNC(N)=S)c2cccc(N)c12 was read as ATXN viability inconclusive, ATXN2 expr inh inconclusive, HT1080 IDH1KD tx inconclusive, KB-3-1 tox inactive, KB-V1 MDR tox 7.3µM and HT1080NT lethal inactive.
O=C(Nc1nc2ccccc2[nH]1)c1ccc(S(=O)(=O)N2CCOCC2)cc1 was read as ATXN viability inactive, HT1080 IDH1KD tx inactive, KB-3-1 tox inactive, KB-V1 MDR tox inactive and HT1080NT lethal inactive.
CCOc1ccc(CCNC(=O)Cn2nnc(-c3ccc(C(F)(F)F)cc3)n2)cc1OCC was read as ATXN viability inactive, ATXN2 expr inh inactive, KB-3-1 tox inactive and KB-V1 MDR tox inactive.
`COc1ccc(NS(=O)(=O)c2cc(NC(=O)C3CC3)ccc2N2CCCCC2)cc1` gave ATXN viability inconclusive, ATXN2 expr inh inconclusive, HT1080 IDH1KD tx inconclusive, KB-3-1 tox inconclusive, KB-V1 MDR tox inconclusive and HT1080NT lethal inactive.
`O=C1OC(c2cccs2)=N/C1=C\c1ccc(-c2cccc(Cl)c2)o1` gave ATXN viability inactive, ATXN2 expr inh inactive, HT1080 IDH1KD tx inactive, KB-3-1 tox inactive, KB-V1 MDR tox inactive and HT1080NT lethal inactive.
`COC(=O)C1=CN(c2ccc3c(c2)OCO3)C(N)=C(C#N)C1c1cccc(F)c1` (centres undefined) gave HT1080 IDH1KD tx 1.8µM, KB-3-1 tox 2.3µM, KB-V1 MDR tox 3.7µM and HT1080NT lethal 3.7µM.
`CC(C)c1ccc(NC(=O)CC2NCCNC2=O)cc1` (centres undefined) gave ATXN viability inactive, ATXN2 expr inh inactive, KB-3-1 tox inactive and KB-V1 MDR tox inactive.
`Oc1ccccc1N=N/C(=N/Nc1ccccc1O)c1ccccc1` gave ATXN viability inactive, ATXN2 expr inh inactive, HT1080 IDH1KD tx inactive, KB-3-1 tox inactive, KB-V1 MDR tox inactive and HT1080NT lethal inactive.
For C=C1c2cc(C)ccc2NC(=O)N1c1ccc(C)cc1 the results were ATXN viability inactive, ATXN2 expr inh inactive, HT1080 IDH1KD tx inactive, KB-3-1 tox inactive, KB-V1 MDR tox inactive and HT1080NT lethal inactive.
